Where “and” joins values, the source holds several entries; their conditions need not be identical. Identical values can stand only once. Inconclusive results are not listed. For part of these data: Entries with a potency or affinity are not part of this list. A structure can be active in one record and inactive in another. Calls of active or inactive are those of the source. Unless noted, how the calls were made is not given here.
Experiments:
[1] = biological target: ATP-dependent translocase ABCB1 (Homo sapiens) (UniProt P08183); assay: P-glycoprotein substrate transport blockade – cell-based (AID 377; in the data active means fluorescence slope change above about 50%); settings: MDR1-expressing cells, fluorescent substrate accumulation slope; stronger effect = higher value; concentration not given here
ATP-dependent translocase ABCB1 (Homo sapiens), sequence (P08183 whole entry, looked up): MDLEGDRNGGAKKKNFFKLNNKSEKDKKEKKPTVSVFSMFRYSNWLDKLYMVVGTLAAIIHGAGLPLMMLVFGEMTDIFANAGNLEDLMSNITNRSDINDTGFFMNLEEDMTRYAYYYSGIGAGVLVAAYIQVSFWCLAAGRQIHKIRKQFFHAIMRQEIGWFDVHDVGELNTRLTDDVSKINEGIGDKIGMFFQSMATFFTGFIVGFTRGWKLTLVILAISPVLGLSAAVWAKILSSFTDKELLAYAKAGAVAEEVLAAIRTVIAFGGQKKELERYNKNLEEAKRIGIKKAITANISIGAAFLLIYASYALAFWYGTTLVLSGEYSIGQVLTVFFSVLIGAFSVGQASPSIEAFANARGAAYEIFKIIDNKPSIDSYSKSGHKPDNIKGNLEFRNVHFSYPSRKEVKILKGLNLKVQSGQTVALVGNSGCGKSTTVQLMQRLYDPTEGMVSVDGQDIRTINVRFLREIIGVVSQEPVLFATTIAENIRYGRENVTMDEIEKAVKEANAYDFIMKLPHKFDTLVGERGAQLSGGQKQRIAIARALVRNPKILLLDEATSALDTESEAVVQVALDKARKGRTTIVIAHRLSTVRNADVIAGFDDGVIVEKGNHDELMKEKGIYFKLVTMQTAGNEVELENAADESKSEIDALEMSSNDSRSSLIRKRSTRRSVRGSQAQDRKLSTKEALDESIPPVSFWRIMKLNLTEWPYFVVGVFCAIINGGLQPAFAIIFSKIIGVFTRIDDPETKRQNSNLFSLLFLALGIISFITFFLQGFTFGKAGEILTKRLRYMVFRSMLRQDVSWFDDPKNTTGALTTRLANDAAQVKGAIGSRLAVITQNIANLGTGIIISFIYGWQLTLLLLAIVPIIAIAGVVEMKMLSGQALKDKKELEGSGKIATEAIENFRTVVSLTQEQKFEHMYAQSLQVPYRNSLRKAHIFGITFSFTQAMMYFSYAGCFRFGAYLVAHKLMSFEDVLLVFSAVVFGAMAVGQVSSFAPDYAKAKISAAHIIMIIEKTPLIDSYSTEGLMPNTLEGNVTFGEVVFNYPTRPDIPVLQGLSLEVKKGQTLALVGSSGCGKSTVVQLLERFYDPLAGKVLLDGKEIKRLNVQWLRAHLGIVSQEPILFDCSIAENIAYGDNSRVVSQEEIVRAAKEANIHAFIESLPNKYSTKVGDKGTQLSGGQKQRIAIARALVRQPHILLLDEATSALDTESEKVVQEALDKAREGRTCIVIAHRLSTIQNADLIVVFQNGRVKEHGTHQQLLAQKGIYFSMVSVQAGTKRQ

[2] = blockers of polyQ-driven CASP3 activation – cell-based (AID 1583); settings: polyglutamine-induced caspase-3 activation, cell assay; stronger effect = higher value;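 tested at 10 µM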
[3] = yeast 75Q aggregation reduction – 75Q-TubU reporter (AID 1593); settings: Yeast 75Q polyglutamine aggregation reporter
[4] = restoration of touch response, mutant HTT neurons – whole organism, C. elegans mechanosensory neurons, N-terminal huntingtin (AID 1599); settings: C. elegans polyQ-huntingtin mechanosensory neurons, stronger effect = higher value
[5] = blockers of cytochrome c efflux from mitochondria – biochemical, purified mitochondria (AID 1603); settings: stronger effect = lower value;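 further: mouse liver mitochondria challenged with calcium chloride; signal normalized to the plate average as 100%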
[6] = polyglutamine aggregate formation blockers (AID 1604); settings: polyglutamine-induced protein aggregation inhibition assay; stronger effect = higher value; tested at 2.5 µM
[7] = glutamate transport activators, MN-1 cells, MN-1 cell line (AID 1612); settings: MN-1 motor neuron cells, stronger effect = higher value;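 further: tested at 1 µM final; 0% = mean of DMSO vehicle wells on each plate; positive means more glutamate uptake than control and negative means less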
[8] = GFP-Q80 aggregate reduction, neuronal-like cells, cell-based, NGF-treated PC12, GFPQ80 (AID 1614); settings: PC12 NGF-treated GFP-polyQ80 inclusion reduction;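 further: lower means fewer inclusions and 0 means no inclusions at all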
[9] = 75Q-TubH aggregate inhibition, S. cerevisiae, yeast (AID 1616); settings: S. cerevisiae 75Q-TubH polyglutamine aggregation suppression; stronger effect = higher value
[10] = compounds altering viability of human ES cells (AID 493140); settings: human embryonic stem cell survival screen; stronger effect = higher value;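 further: cells exposed to compounds for four days before counting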
[11] = P. berghei load reduction in hepatocytes – cell-based, HepG2, luciferase luminescence, HepG2 viability, primary screen (AID 624349; in the data active means parasite load remaining mostly below about 12%, no sharp cut-off; inactive means mostly above about 10%;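 further: 100% = mean of DMSO negative control wells on the same plate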); settings: P. berghei liver stage in HepG2, luciferase luminescence, concentration not given here; parasite load remaining: stronger effect = lower value; viability: measured here: HepG2 viability without parasites
[12] = biological target: 6-phosphogluconate dehydrogenase, decarboxylating (Homo sapiens) (UniProt P52209); assay: inhibition of human phosphogluconate dehydrogenase – biochemical, recombinant enzyme, NADPH absorbance, primary screen (AID 1159550;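 active means at least 20% inhibition of 6-phosphogluconate dehydrogenase activity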); settings: recombinant 6PGD, NADPH absorbance 341 nm; at 10 µM; stronger effect = higher value
6-phosphogluconate dehydrogenase, decarboxylating (Homo sapiens), sequence (P52209 whole entry, looked up): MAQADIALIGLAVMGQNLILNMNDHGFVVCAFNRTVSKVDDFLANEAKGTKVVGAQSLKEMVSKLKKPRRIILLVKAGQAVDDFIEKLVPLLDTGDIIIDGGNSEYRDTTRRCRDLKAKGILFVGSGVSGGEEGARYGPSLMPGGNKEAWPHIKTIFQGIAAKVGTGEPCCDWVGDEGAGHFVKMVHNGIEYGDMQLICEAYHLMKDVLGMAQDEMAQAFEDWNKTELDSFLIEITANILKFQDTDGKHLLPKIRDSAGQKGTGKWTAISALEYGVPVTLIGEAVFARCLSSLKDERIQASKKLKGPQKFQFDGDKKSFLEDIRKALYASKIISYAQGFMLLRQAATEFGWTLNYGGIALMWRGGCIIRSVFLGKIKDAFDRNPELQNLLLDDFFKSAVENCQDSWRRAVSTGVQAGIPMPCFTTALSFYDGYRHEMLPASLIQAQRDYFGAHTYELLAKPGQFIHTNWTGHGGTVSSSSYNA

[13] = EMT-state selective cytotoxicity in co-culture – imaging, PC-3E GFP, TEM4-18 mCherry, primary screen (AID 1345086;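 active means compounds killing one labelled cell type while sparing the other, by normalised counts and ratio limits, not self-fluorescent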;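 on all read-outs here: cells exposed to compound for 72 h before imaging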;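 on red/green cell ratio (normalised): normalised mesenchymal count divided by normalised epithelial count so high means epithelial killing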); settings: PC-3E GFP / TEM4-18 mCherry co-culture, imaging cell counts, at 1 µM; for red/green cell ratio (normalised): actives lie on both sides
[14] = test system: Aerobactin synthetase IucA (Klebsiella pneumoniae hvKP1); assay: IucA enzyme inhibition, primary screen, biochemical, Spectrum library (AID 1346200); settings: malachite green pyrophosphate, A620, at 8 µM, stronger effect = lower value;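 further: 100% = wells without compound and 0% = wells lacking enzyme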
[15] = viability loss with induced miR-34 in A549 – imaging, A549 dox-inducible miR-34, nuclei and caspase counts, primary screen (AID 1347080;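 active means compounds whose cell count with miR-34 switched on is under 0.7 times the count with it off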); settings: A549 miR-34 inducible, Hoechst nuclei count, 48 h
[16] = biological target: Mitogen-activated protein kinase 7 (Homo sapiens) (UniProt Q13164); assay: Gal4-ERK5 driven luciferase induction – cell-based, HTS, primary screen (AID 1508626;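 active means luciferase signal above three times the same-plate solvent-only control wells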;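 further: luciferase driven by Gal4-ERK5 fusion binding five Gal4 sites before minimal TATA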); settings: HeLa Gal4-ERK5 transactivation, 18 h, at 5 µM, stronger effect = higher value
Mitogen-activated protein kinase 7 (Homo sapiens), sequence (Q13164 whole entry, looked up, the tested form may be a part): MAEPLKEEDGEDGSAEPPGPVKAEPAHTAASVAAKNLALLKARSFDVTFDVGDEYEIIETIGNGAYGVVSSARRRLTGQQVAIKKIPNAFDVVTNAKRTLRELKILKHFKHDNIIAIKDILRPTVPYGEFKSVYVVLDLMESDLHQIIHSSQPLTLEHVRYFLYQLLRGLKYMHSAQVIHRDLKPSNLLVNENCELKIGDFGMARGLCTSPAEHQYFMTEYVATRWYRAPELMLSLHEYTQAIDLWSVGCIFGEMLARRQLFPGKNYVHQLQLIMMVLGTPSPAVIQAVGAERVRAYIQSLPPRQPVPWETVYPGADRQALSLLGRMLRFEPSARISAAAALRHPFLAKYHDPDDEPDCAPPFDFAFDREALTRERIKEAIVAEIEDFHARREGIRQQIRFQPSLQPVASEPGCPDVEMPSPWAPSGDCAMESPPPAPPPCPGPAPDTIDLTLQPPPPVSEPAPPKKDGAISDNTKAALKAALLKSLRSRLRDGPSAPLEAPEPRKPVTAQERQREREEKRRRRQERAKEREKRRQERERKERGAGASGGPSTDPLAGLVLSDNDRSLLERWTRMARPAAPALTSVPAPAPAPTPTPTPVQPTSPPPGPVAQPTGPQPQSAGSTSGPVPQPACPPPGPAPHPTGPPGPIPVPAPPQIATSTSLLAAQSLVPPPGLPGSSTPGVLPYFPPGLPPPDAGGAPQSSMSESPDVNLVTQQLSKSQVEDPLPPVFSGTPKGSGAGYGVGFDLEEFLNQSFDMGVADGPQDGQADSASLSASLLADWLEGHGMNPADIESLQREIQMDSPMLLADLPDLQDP

[17] = galactose survival enhancers in mitochondrial complex I cybrids – cell-based, galactose medium, ATP luminescence, primary screen (AID 1645843;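 active means z-score of at least 1.8 in each of two replicates, scored against plate mean and spread of sample wells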;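 further: positive z means more ATP and so rescue of galactose-driven cybrid death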); settings: complex I mutant cybrid cells, 72 h, stronger effect = higher value
[18] = biological target: NAD(+) hydrolase SARM1 (Homo sapiens) (UniProt Q6SZW1); assay: blocking NAD cleavage by SARM1 SAM-TIR – cell lysate, NAD-Glo luminescence (AID 1508614;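 active means compound whose remaining NAD level is above about 45 nM, limit read from the data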); settings: SAM-TIR HEK293T lysate NADase, at 1 µM, stronger effect = higher value
NAD(+) hydrolase SARM1 (Homo sapiens), sequence (Q6SZW1 whole entry, looked up): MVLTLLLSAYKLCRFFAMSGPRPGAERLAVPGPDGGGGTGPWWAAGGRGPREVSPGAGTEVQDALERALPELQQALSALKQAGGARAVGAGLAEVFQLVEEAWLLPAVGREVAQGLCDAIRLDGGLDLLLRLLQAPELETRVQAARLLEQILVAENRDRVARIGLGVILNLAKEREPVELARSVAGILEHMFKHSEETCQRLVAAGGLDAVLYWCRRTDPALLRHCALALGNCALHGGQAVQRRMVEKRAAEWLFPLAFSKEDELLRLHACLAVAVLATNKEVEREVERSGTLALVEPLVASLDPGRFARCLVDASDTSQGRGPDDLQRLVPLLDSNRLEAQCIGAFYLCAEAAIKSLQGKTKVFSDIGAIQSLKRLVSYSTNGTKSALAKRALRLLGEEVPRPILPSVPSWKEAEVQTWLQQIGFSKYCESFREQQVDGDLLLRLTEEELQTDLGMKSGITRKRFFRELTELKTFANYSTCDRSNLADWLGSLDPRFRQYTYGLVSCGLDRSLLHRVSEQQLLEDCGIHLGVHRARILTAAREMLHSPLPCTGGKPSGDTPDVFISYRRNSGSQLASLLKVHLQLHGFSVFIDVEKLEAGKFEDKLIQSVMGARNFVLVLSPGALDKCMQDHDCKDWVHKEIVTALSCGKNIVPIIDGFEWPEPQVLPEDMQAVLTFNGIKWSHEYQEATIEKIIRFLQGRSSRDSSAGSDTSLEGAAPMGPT

[19] = test system: Aerobactin synthetase IucA (Klebsiella pneumoniae, hypervirulent); assay: biochemical IucA inhibition screen of LOPAC library by absorbance (AID 1346212); settings: IucA enzyme assay, absorbance (OD) readout; stronger effect = lower value;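 tested at 8 µM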;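 further: 100% = no compound wells and 0% = no enzyme wells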
[20] = measured here: epithelial PC-3E GFP cell survival
[21] = measured here: mesenchymal TEM4-18 mCherry cell survival
[22] = measured here: relative caspase fold change +Dox/-Dox
[23] = measured here: total cells with miR-34 induction, stronger effect = lower value
[24] = measured here: total cells without miR-34 induction

## COc1ccc2c3c([nH]c2c1)C(C)=NCC3
[1]
  fluorescence slope change: 7.9% (inactive)
[2]
  inhibition: -62.4%
[3]
  score: 1.32
[4]
  rescue above control: -1.53
[5]
  cytochrome c release ratio: 0.94
[6]
  inhibition of aggregation: 51%
[7]
  glutamate uptake change: 48%
[8]
  inclusion score: 2
[9]
  aggregation suppression score: 0.883
[10]
  survival: 6 (inactive)
[11]
  parasite load remaining: 83.9% (inactive) and 28.8% (inactive) and 84.4% (inactive)
  viability: 103% and 71.6% and 83.5%
[12]
  inhibition: -10.2% (inactive)
[13]
  red/green cell ratio (normalised): 0.92 (inactive)
[13]; [20]
  normalised cell number: 1.06
[13]; [21]
  normalised cell number: 0.98
[14]
  activity remaining: 124% (inactive)
[15]; stronger effect = lower value
  fold change: 0.95 (inactive)
[15]; [22]
  fold change: 1.3
[15]; [23]
  cell count: 8720
[15]; [24]
  cell count: 9180
[16]
  luciferase signal: 68 AU (inactive)

## COc1ccc2c(c1O)-c1c(OC)c(OC)cc3c1[C@H](C2)N(C)CC3
[1]
  fluorescence slope change: 13.7% (inactive)
[10]
  survival: 5.58 (inactive)
[11]
  parasite load remaining: 125% (inactive) and 105% (inactive) and 60.3% (inactive)
  viability: 106% and 65% and 79.8%
[12]
  inhibition: 3.42% (inactive)
[13]
  red/green cell ratio (normalised): 1.1 (inactive)
[13]; [20]
  normalised cell number: 0.99
[13]; [21]
  normalised cell number: 1.09
[14]
  activity remaining: 116% (inactive)
[15]; stronger effect = lower value
  fold change: 0.862 (inactive)
[15]; [22]
  fold change: 1.06
[15]; [23]
  cell count: 9380
[15]; [24]
  cell count: 10900
[16]
  luciferase signal: 72 AU (inactive)

## OC1CCCCC1N1CCC(c2ccccc2)CC1 (configuration not stated)
[2]
  inhibition: -2.9%
[3]
  score: 1.36
[4]
  rescue above control: 12.8
[5]
  cytochrome c release ratio: 1.15
[6]
  inhibition of aggregation: 57.4%
[7]
  glutamate uptake change: -9.45%
[8]
  inclusion score: 2
[9]
  aggregation suppression score: 1.46
[10]
  survival: 2.42 (inactive)
[11]
  parasite load remaining: 122% (inactive) and 70.2% (inactive)
  viability: 88.2% and 106%
[12]
  inhibition: 1.03% (inactive)
[13]
  red/green cell ratio (normalised): 0.98 (inactive)
[13]; [20]
  normalised cell number: 1.07
[13]; [21]
  normalised cell number: 1.05
[14]
  activity remaining: 87.4% (inactive)
[15]; stronger effect = lower value
  fold change: 0.987 (inactive) and 1.03 (inactive) and 0.84 (inactive)
[15]; [22]
  fold change: 1.87 and 1.57 and 4
[15]; [23]
  cell count: 10100 and 9780 and 10400
[15]; [24]
  cell count: 10200 and 9480 and 12300
[16]
  luciferase signal: 60 AU (inactive)
[17]
  z-score: 0.03 (inactive) and 0.65 (inactive)

## O=[N+]([O-])c1cc([As](=O)(O)O)ccc1O
[2]
  inhibition: 4.6%
[3]
  score: 1.17
[4]
  rescue above control: -4.04
[5]
  cytochrome c release ratio: 1.09
[6]
  inhibition of aggregation: 3.7%
[7]
  glutamate uptake change: -17%
[8]
  inclusion score: 1.5
[9]
  aggregation suppression score: 1.08
[10]
  survival: 4.83 (inactive)
[11]
  parasite load remaining: 90.8% (inactive) and -0.22% (active) and 33.7% (inactive)
  viability: 83.9% and 75.8% and 93.4%
[12]
  inhibition: 11.3% (inactive)
[13]
  red/green cell ratio (normalised): 1.34 (inactive)
[13]; [20]
  normalised cell number: 0.89
[13]; [21]
  normalised cell number: 1.19
[14]
  activity remaining: 112% (inactive)
[15]; stronger effect = lower value
  fold change: 0.929 (inactive) and 0.938 (inactive)
[15]; [22]
  fold change: 0.651 and 3.1
[15]; [23]
  cell count: 8580 and 11200
[15]; [24]
  cell count: 9240 and 11900
[18]
  remaining NAD: 10 nM (inactive)
[16]
  luciferase signal: 44 AU (inactive)

## O=C1C(Cl)=C(Cl)C(=O)C(Cl)=C1Cl
[12]
  inhibition: 3.96% (inactive)
[13]
  red/green cell ratio (normalised): 1.04 (inactive)
[13]; [20]
  normalised cell number: 1
[13]; [21]
  normalised cell number: 1.04
[14]
  activity remaining: 100% (inactive)

## O=C(O)CCC1NCC2CC1CN1CCCCC21 (configuration not stated)
[12]
  inhibition: 1.87% (inactive)
[13]; counts scaled to control wells, 1 = unselective
  red/green cell ratio (normalised): 1.12 (inactive)
[13]; [20]
  normalised cell number: 0.9
[13]; [21]
  normalised cell number: 1.01
[14]
  activity remaining: 120% (inactive)

## COc1cc2c(cc1OC)C(C)NCC2 (configuration not stated)
[10]
  survival: 7.17 (inactive)
[11]
  parasite load remaining: 65.2% (inactive) and 87.3% (inactive)
  viability: 106% and 76.1%
[12]
  inhibition: -13.1% (inactive)
[13]
  red/green cell ratio (normalised): 1.03 (inactive)
[13]; [20]
  normalised cell number: 0.91
[13]; [21]
  normalised cell number: 0.94
[14]
  activity remaining: 101% (inactive)
[15]; stronger effect = lower value
  fold change: 0.83 (inactive)
[15]; [22]
  fold change: 1.56
[15]; [23]
  cell count: 9140
[15]; [24]
  cell count: 11000
[16]
  luciferase signal: 36 AU (inactive)

## CN1C2CCC1CC(OC(c1ccccc1)c1ccccc1N)C2 (configuration not stated)
[12]
  inhibition: 2.13% (inactive)
[13]
  red/green cell ratio (normalised): 0.76 (inactive)
[13]; [20]
  normalised cell number: 1.34
[13]; [21]
  normalised cell number: 1.01
[14]
  activity remaining: 118% (inactive)
[19]
  remaining activity: 119% (inactive)
[15]; stronger effect = lower value
  fold change: 1 (inactive)
[15]; [22]
  fold change: 2.1
[15]; [23]
  cell count: 9770
[15]; [24]
  cell count: 9760
[17]
  z-score: -0.4 (inactive)

## CNC(C)C(O)c1ccccc1 (configuration not stated)
[2]
  inhibition: 28.1% and 10.2%
[3]
  score: 0.95 and 1.05
[4]
  rescue above control: -2.36 and -10.7
[5]
  cytochrome c release ratio: 1.45 and 0.98
[6]
  inhibition of aggregation: 84.6% and 51.5%
[7]
  glutamate uptake change: -17.5% and 6.9%
[8]
  inclusion score: 2
[9]
  aggregation suppression score: 1.13 and 1.02
[11]
  parasite load remaining: 90.9% (inactive) and 53.2% (inactive)
  viability: 77.9% and 114%
[12]
  inhibition: -20.1% (inactive)
[13]
  red/green cell ratio (normalised): 0.97 (inactive)
[13]; [20]
  normalised cell number: 1.05
[13]; [21]
  normalised cell number: 1.03
[14]
  activity remaining: 81.5% (inactive)
[15]; stronger effect = lower value
  fold change: 0.894 (inactive)
[15]; [22]
  fold change: 2.97
[15]; [23]
  cell count: 10800
[15]; [24]
  cell count: 12100
[18]
  remaining NAD: 10 nM (inactive)
[16]
  luciferase signal: 24 AU (inactive)

## O=C(O)CC[N+](=O)[O-]
[12]
  inhibition: -4.59% (inactive)
[13]
  red/green cell ratio (normalised): 1.06 (inactive)
[13]; [20]
  normalised cell number: 0.86
[13]; [21]
  normalised cell number: 0.91
[14]
  activity remaining: 105% (inactive)
[19]
  remaining activity: 116% (inactive)
[15]; stronger effect = lower value
  fold change: 1.06 (inactive)
[15]; [22]
  fold change: 2.1
[15]; [23]
  cell count: 10800
[15]; [24]
  cell count: 10200
[16]
  luciferase signal: 152 AU (inactive)
[17]
  z-score: -0.29 (inactive)

— PubChem BioAssay
